Screening data deposited in PubChem by The Scripps Research Institute Molecular Screening Center.
Compounds with a hit are over-represented: about 3.5% of the library has one in this group of screens.
TEAD-YAP block: TEAD-YAP interaction inhibition, primary screen, TEAD-YAP interaction inhibitor project, luminescence, HEK-TIYL cells | 640,000 compounds, 1.4% hits | inhibition, % at 9.12 µM | TEAD-Gal4/YAP UAS-luciferase luminescence; in the data active = inhibition above about 32%;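 note: 0% = median of test compound wells and 100% = reference inhibitor wells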
MITF inh: MITF inhibitors, primary screen, biochemical, AlphaScreen, human | Microphthalmia-associated transcription factor (Homo sapiens), O75030 | AlphaScreen MITF homodimerization, bead proximity signal | inhibition, % at 2.6 µM | 650,000 compounds, 0.91% hits | AID 1259374, 2018; in the data active = inhibition above about 50%;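 note: 0% = vehicle wells with protein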
FBW7 act: FBW7 E3 ligase activators, primary screen, biochemical, AlphaScreen, human; F-box/WD repeat-containing protein 7 (Homo sapiens), Q969H0; AlphaScreen FBW7–phospho-cyclin E peptide binding, activator screen; normalized activity (activation), % at 26.1 µM; 650,000 compounds, 0.13% hits; AID 1259310, 2017; in the data active = normalized activity above about 1.9%;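 note: purified mutant Fbw7 with reduced substrate affinity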
GPR151 activ: activators of human GPR151, primary screen, cell-based, PathHunter beta-arrestin, luminescence | PathHunter beta-arrestin GPR151 cells | AID 1508602, 2020 | activation, % at 11.2 µM | 650,000 compounds, 1% hits | G-protein coupled receptor 151 (Homo sapiens), Q8TDV0; in the data active = activation above about 4.9%;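 note: 0% = median of compound wells and 100% = cells with positive control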
GPR151 conf act: GPR151 activators, triplicate retest, confirmation, cell-based, PathHunter beta-arrestin, luminescence. shares compounds with GPR151 activ. GPR151 PathHunter beta-arrestin cells, 90 min; % of EA-reagent control over plate median. activation, % at 11.2 µM. 6,700 tested, under 10 active. AID 1508609, 2020;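 active = mean percent activation across replicates above the confirmation screen cutoff of 4.91%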
GPR119 ag: GPR119 activators in beta-arrestin cells, counter-screen for GPR151 activator project, cell-based, PathHunter beta-arrestin, luminescence, triplicate; 90 min; 0 = compound-well median, 100 = enzyme-acceptor control; shares compounds with GPR151 activ; activation, % at 11.2 µM; 6,700 compounds, 0.3% hits;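 active = mean percent activation in the counterscreen above 29.09%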;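 note: counterscreen on off-target GPR119 to flag nonselective hits from the GPR151 activator screen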
* marks the source's active call; other numbers are inactive results; x = no result shown; ! = a repeat was not active.

SMILES	TEAD-YAP block	MITF inh	FBW7 act	GPR151 activ	GPR151 conf act	GPR119 ag
O=[N+]([O-])c1ccc(C2N(c3ccccc3)CCN2c2ccccc2)s1	7	11	0	4.9*	-1	-2
c1cc2c(cc1Nc1nc(N3CCOCC3)nc(N3CCOCC3)n1)OCO2	4	3	0	-1	x	x
CCOC(=O)COn1c(=O)c(-c2ccc(Oc3ccccc3)cc2)[n+]([O-])c2ccccc21	-12	-10	0	5.3*	0	-6
c1csc(-c2csc3ncnc(NC4CCCC4)c23)c1	30	-1	0	1	x	x
CCN(CC)c1ccc(/C=N/NC(=O)C2C3CCCCC32)c(O)c1 (stereo unspecified)	-3	-10	0	4	x	x
Cc1nn(C)cc1CN1CCC(n2c(C)nc3cccnc32)CC1	1	2	0	1	x	x
O=S(=O)(c1ccc(Nc2nc3ccccc3n3nnnc23)cc1)N1CCOCC1	-19	4	0	5.1*	0	0
CN1CCCC(OC(=O)c2cc(Br)ccc2Cl)C1 (stereo unspecified)	0	25	0	6.2*	-1	-1
COc1ccc(-c2cnn3c(Nc4cccc(N(C)C)c4)ccnc23)cc1	-45	28	0	0	x	x
CCN1/C(=C/c2ccc3cc(C)ccc3[n+]2CC)Sc2cc(NC(C)=O)ccc21	10	20	0	0	x	x
C=CCN1C(=O)c2oc3ccccc3c(=O)c2C12C(=O)N(C)c1ccccc12 (stereo unspecified)	0	-12	0	1	x	x
COC(=O)c1ccc(N2C(=O)c3cc4ccccc4cc3C2=O)cc1	4	-2	0	1	x	x
Cc1cncc2c(S(=O)(=O)N3CCCN(C(=O)CN)C[C@@H]3C)cccc12	-7	11	0	3	x	x
CCN(CC)S(=O)(=O)c1ccc(S(=O)(=O)c2ccc(S(=O)(=O)N(CC)CC)cc2)cc1	5	-2	0	5.9*	-1	-1
COc1ccc(N2CC(C(=O)NCCc3ccccc3)CC2=O)cc1 (stereo unspecified)	-6	-56	0	0	x	x
C/C(=N\NC(=O)CCC(=O)Nc1ccc(I)cc1)c1ccccc1	0	2	0	0	x	x
C[C@@H](O)CCC[C@H](O)/C=C/C1=C(C/C=C\CCCC(=O)O)C(=O)CC1	x	0	x	-1	x	x
COc1ccccc1-n1c(C)nc2cc(C(=O)NCc3ccco3)ccc21	6	18	0	-1	x	x
c1cncc(-c2cc(NCc3ccco3)nc(-c3ccncc3)n2)c1	3	18	0	5.1*	-1	-16
CC(=O)c1cccc(NC(=O)C(C)N2C(=O)C3C4C=CC(C5CC45)C3C2=O)c1 (stereo unspecified)	7	12	0	0	x	x
Cc1ccc(-n2c(C)cc(/C=N/Nc3ccccn3)c2C)cc1	-19	2	0	5.5*	0	9
O=C(NCc1cccc(Cl)c1)NCc1noc2ccccc12	-21	-12	0	6.5*	0	2
CCOC(=O)c1ccc(NC(=O)COc2cccc3ccccc23)cc1	2	4	0	-1	x	x
COc1nc(-c2ccccc2Cl)nc2ccccc12	1	5	0	5.2*	1	-5
COc1ccc(Nc2nc(NNc3ccccc3)nc(C)c2[N+](=O)[O-])cc1	10	15	0	0	x	x
SMILES	TEAD-YAP block	MITF inh	FBW7 act	GPR151 activ	GPR151 conf act	GPR119 ag
Cc1[nH]c2ccc(CNC(=O)Nc3ccc(F)cc3F)cc2c1C	6	6	0	5.9*	-1	-6
Cc1ccccc1C(=O)NC(C)c1nnc2n1CCN(Cc1ccccc1F)CC2 (stereo unspecified)	3	6	0	-1	x	x
COCCOC(=O)C1=C(C)NC2=C(C(=O)CC(c3ccc(Cl)cc3)C2)C1c1cccc(OC)c1OC (stereo unspecified)	19	-7	0	0	x	x
O=C(Cc1cc(=O)[nH][nH]1)N/N=C/C=C/c1ccccc1	7	27	0	5.3*	-1	6
CCCNC(=O)c1ccnc(NCCCN2CCCC2=O)c1	3	27	0	8.2*	-1	0
COc1cccc(Nc2nc(O)c(C3=c4ccccc4=NC3=O)s2)c1	-5	16	0	-3	x	x
COc1ccc(Br)cc1C1=CSC2=NCCN12	8	-3	0	1	x	x
COc1ccc(C(CC(=O)O)NC(=O)COc2ccccc2)cc1OC (stereo unspecified)	-5	-11	0	-1	x	x
COC(=O)[C@@H]1CCCN1Cc1c(C(=O)N2CCOCC2)nc2c(C)cccn12	3	-11	0	-1	x	x
Cc1nn(CC(=O)NCCCN2CCCC(C)C2)c(=O)c2cc3occc3n12 (stereo unspecified)	-6	-1	0	-1	x	x
COc1ccc(S(=O)(=O)N(CC(=O)N2CCCC2)c2ccc(C)cc2)cc1	5	-1	0	12*	0	11
COc1ccc(CNCC2CCCO2)c(OC)c1OC (stereo unspecified)	5	6	0	5.9*	0	7
O=C(c1ccncc1)N1CCC[C@@H](Cn2cc(C(=O)N3CCOCC3)nn2)C1	2	-10	0	-1	x	x
O=C(NCc1ccco1)c1nc2c(nnn2Cc2ccc(F)cc2)c(=O)[nH]1	8	10	1	5.3*	0	-5
Cc1nc(NC2=NCN(Cc3cccnc3)CN2)nc2ccccc12	4	13	0	7.7*	0	3
CNC(=O)c1c(NC(=O)COc2cccc(C)c2C)sc2c1CCCC2	-7	0	0	5.2*	0	1
CC1=C(C#N)C(=O)N(C)C(=O)/C1=C/c1ccc(-c2cccc(Cl)c2C)o1	-1	-12	-1	5.0*	-1	-6
Nc1cc[n+](CC(=O)c2ccccc2)cc1	-12	-13	0	7.1*	0	-6
O=C(CSc1ccccn1)Nc1ccc2nc(SCC(=O)Nc3ccc(F)cc3)sc2c1	-9	12	0	1	x	x
Cc1cc(C)n2c(SCC(=O)NC(=O)NC(C)(C)C)nnc2n1	7	1	0	5.5*	0	6
CCOC(=O)c1cnc2ccc(OC)cc2c1Nc1ccc(N2CCOCC2)cc1	-1	4	0	0	x	x
COc1ccccc1CNC(=O)CN(c1cc(C(F)(F)F)ccc1Cl)S(C)(=O)=O	-6	3	0	7.6*	0	9
Cc1ccc(N2C(=O)CC(Nc3ccc(F)cc3)C2=O)c(Br)c1 (stereo unspecified)	8	-19	0	15*	0	0
O=C(COC(=O)c1ccc2ccccc2n1)c1ccc(Cl)c(Cl)c1	-3	-9	0	5.6*	0	-3
